Laboratory results taken from PubChem BioAssay (Tox21).
Inconclusive results are not listed. Activity calls are given as the source filed them. Calls follow the shape of the dose curve; as a rule, active = well fitted curve in the direction sought with a large enough effect in the repeat runs; inconclusive = weak or mixed curves; inactive = no such curve, though single readings can be large; an effect the other way counts as inactive or inconclusive.

Assays:
[1] = biological target: Cytochrome P450 2C19 (Homo sapiens) (UniProt P33261); assay: Cytochrome P450 Family 2 Subfamily C Member 19 (CYP2C19) small molecule antagonists: luciferase reporter qHTS assay (AID 1671197); also: nearly all actives have a fitted effect of over 65% in size
Summary of the method: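 Quantitative high-throughput screen of the Tox21 library using CYP2C19 with proluciferin substrate. Reaction: NADPH regeneration, 37C, 1 h, after 10 min compound preincubation at room temperature. Readout: luminescence.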

[2] = biological target: Cytochrome P450 2C9 (Homo sapiens) (UniProt P11712); assay: Cytochrome P450 Family 2 Subfamily C Member 9 (CYP2C9) small molecule antagonists: luciferase reporter qHTS assay (AID 1671198); also: nearly all actives have a fitted effect of over 50% in size
Summary of the method: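 P450-Glo proluciferin substrate with CYP2C9 enzyme; 10 min RT preincubation, then NADPH regeneration 1 h at 37C; luciferin detection reagent 20 min RT, luminescence in relative luminescence units.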

[3] = biological target: Cytochrome P450 1A2 (Homo sapiens) (UniProt P05177); assay: Cytochrome P450 Family 1 Subfamily A Member 2 (CYP1A2) small molecule antagonists: luciferase reporter qHTS assay (AID 1671199); also: nearly all actives have a fitted effect of over 50% in size
Summary of the method: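 Steps: enzyme-substrate mix dispensed; test compounds and furafylline control pinned in; 10 min room temperature; NADPH regeneration solution added, 1 h; reaction stopped with luciferin detection reagent; luminescence read after 20 min.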

[4] = biological target: Cytochrome P450 3A4 (Homo sapiens) (UniProt P08684); assay: Cytochrome P450 Family 3 Subfamily A Member 4 (CYP3A4) small molecule antagonists: luciferase reporter qHTS assay (AID 1671201); also: nearly all actives have a fitted effect of over 50% in size
Summary of the method: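 Setup: enzyme-substrate mix, compound pin transfer, 10 min RT. Reaction: NADPH regeneration solution, 1 h RT. Readout: detection reagent stops turnover, luminescence measured after 20 min, expressed in relative luminescence units.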

[5] = biological target: Voltage-gated inwardly rectifying potassium channel KCNH2 (Homo sapiens) (UniProt Q12809); assay: Human Ether-a-go-go-Related Gene (hERG) channel small molecule antagonists: fluorescence cell-based qHTS assay (AID 1671200); also: nearly all actives have a fitted effect of over 50% in size
Summary of the method: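 Measured: Tl+ flux via fluorescence (480/540 nm) in hERG-expressing U2OS cells after 1 h dye loading at room temperature.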
Potency is read from the fitted curve at half-maximal effect.

Chain of Voltage-gated inwardly rectifying potassium channel KCNH2 (Homo sapiens) (Q12809 whole entry, looked up): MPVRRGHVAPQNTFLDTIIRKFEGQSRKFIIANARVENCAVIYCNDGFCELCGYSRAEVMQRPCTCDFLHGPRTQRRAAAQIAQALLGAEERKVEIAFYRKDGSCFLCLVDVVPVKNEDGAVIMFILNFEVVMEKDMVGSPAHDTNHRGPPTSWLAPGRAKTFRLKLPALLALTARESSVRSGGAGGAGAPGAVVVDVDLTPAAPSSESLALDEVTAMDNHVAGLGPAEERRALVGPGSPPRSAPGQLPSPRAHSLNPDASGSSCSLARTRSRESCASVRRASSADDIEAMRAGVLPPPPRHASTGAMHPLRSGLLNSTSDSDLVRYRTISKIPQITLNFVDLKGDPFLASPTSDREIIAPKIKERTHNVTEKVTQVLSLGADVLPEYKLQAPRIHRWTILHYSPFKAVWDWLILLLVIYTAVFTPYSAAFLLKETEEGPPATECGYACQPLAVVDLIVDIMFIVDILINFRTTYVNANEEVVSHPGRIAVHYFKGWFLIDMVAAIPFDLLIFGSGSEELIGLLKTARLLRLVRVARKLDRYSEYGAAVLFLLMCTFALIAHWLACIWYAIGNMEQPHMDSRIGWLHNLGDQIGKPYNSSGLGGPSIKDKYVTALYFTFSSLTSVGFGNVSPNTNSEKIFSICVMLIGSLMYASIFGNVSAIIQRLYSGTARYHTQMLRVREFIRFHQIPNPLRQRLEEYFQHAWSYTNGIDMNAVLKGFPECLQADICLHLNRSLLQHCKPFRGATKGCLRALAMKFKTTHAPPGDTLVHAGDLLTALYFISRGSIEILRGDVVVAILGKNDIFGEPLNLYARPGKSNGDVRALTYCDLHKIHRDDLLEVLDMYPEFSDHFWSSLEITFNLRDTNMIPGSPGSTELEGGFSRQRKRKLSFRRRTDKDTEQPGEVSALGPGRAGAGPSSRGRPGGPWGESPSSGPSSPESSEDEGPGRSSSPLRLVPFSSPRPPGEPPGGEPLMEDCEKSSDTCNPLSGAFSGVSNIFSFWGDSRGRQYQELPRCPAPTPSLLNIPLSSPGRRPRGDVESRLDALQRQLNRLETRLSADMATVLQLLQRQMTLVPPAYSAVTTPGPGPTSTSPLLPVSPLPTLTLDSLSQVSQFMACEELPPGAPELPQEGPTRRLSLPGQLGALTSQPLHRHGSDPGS
Chain of Cytochrome P450 1A2 (Homo sapiens) (P05177 whole entry, looked up): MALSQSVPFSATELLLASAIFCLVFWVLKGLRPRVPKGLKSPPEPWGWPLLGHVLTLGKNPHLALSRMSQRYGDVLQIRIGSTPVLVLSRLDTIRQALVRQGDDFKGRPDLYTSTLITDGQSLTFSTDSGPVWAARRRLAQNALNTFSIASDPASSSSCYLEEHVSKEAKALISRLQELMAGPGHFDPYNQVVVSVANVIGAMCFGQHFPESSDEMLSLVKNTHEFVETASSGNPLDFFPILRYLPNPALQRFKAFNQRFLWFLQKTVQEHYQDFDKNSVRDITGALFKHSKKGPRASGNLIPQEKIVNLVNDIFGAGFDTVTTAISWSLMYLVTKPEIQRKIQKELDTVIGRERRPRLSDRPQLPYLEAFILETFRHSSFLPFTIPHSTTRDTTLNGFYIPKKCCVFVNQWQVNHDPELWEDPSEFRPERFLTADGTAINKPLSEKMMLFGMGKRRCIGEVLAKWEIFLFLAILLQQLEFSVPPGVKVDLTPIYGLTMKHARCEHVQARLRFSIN
Chain of Cytochrome P450 3A4 (Homo sapiens) (P08684 whole entry, looked up): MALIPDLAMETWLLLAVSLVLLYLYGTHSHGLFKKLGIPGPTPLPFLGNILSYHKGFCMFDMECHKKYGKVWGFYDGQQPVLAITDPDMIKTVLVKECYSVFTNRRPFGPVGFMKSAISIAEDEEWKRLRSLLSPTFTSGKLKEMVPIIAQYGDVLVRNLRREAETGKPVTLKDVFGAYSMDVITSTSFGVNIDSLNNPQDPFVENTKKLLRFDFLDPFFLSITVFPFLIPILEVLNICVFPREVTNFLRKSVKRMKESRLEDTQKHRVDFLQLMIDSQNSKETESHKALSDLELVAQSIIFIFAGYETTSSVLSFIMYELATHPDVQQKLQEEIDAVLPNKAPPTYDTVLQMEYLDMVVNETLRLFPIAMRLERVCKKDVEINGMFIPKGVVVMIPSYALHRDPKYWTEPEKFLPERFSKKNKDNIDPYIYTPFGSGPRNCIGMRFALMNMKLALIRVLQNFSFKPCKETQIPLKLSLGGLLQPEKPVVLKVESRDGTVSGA
Chain of Cytochrome P450 2C19 (Homo sapiens) (P33261 whole entry, looked up): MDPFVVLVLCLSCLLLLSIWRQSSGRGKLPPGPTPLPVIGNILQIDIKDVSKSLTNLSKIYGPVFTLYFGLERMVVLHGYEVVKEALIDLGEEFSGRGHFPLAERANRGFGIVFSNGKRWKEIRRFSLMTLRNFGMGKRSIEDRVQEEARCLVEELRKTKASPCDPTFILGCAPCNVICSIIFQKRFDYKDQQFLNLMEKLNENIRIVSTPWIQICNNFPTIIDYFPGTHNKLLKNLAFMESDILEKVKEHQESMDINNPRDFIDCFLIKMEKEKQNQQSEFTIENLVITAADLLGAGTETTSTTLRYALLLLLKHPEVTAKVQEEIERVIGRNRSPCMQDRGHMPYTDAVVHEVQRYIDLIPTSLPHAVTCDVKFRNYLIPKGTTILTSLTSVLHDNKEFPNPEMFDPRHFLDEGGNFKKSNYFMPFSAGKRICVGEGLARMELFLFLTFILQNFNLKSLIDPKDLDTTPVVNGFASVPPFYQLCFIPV
Chain of Cytochrome P450 2C9 (Homo sapiens) (P11712 whole entry, looked up): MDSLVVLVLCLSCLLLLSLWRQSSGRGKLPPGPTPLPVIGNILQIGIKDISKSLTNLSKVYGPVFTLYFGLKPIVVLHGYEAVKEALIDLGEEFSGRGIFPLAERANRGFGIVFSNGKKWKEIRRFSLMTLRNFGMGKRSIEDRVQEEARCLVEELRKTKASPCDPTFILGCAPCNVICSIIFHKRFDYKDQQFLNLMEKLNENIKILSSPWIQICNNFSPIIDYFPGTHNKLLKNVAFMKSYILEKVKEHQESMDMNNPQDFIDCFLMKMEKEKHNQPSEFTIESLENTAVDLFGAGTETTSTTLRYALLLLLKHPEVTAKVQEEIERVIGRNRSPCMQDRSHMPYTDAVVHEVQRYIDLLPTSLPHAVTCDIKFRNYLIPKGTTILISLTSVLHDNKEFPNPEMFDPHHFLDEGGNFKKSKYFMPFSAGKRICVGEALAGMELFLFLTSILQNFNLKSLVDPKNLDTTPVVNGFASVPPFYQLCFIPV

CCN(Cc1cccnc1)C(=O)c1cccc(Cl)c1[C@]1(C)C(=O)N(Cc2ccc(OC)cc2OC)c2ccc(Cl)cc21
Potency [1]: 1.32 µM (active)
Potency [2]: 1.87 µM (active)
Potency [3]: inactive
Potency [4]: 0.132 µM (active)

Cc1cccc(S(=O)(=O)O)c1C
Potency [1]: inactive
Potency [2]: inactive
Potency [3]: inactive
Potency [4]: inactive

O=C1CCCc2c1cc1ccc3cccc4ccc2c1c34
Potency [1]: 18.1 µM (active)
Potency [2]: 5.71 µM (active)
Potency [3]: 0.321 µM (active)
Potency [5]: inactive
Potency [4]: 9.05 µM (active)

CSc1ccc(/C=C2/C(C)=C(CC(=O)O)c3cc(F)ccc32)cc1
Potency [1]: 17.4 µM (active)
Potency [2]: 24.5 µM (active)
Potency [3]: 15.5 µM (active)
Potency [4]: inactive

CCOC(=O)c1nc(C(Cl)(Cl)Cl)n(-c2ccc(Cl)cc2Cl)n1
Potency [1]: 5.03 µM (active)
Potency [2]: 3.17 µM (active)
Potency [3]: inactive
Potency [5]: 49 µM (active)
Potency [4]: inactive

Cc1cc2c(cc1C(F)(F)F)N(C(=O)Nc1ccc(Oc3cccnc3C)nc1)CC2
Potency [1]: 28.7 µM (active)
Potency [2]: 11.4 µM (active)
Potency [3]: 72.1 µM (active)
Potency [4]: 20.3 µM (active)

CCC(C)Nc1ccc(NC(C)CC)cc1 (stereo not drawn)
Potency [1]: 1.82 µM (active)
Potency [2]: 5.12 µM (active)
Potency [3]: 40.7 µM (active)
Potency [5]: 7.91 µM (active)
Potency [4]: 8.12 µM (active)

C/C=C1/C(=O)C[C@H]2[C@@H]3CCC4=CC(=O)CC[C@]4(C)[C@H]3CC[C@]12C
Potency [1]: 3.98 µM (active)
Potency [2]: 31.6 µM (active)
Potency [3]: 39.8 µM (active)
Potency [4]: inactive

CCCCCCCCCCCC[N+](C)(C)CCCCCCCCCCCC
Potency [1]: 35.6 µM (active)
Potency [2]: 22.4 µM (active)
Potency [3]: 71 µM (active)
Potency [4]: 35.6 µM (active)

C=CC(=O)OCC(CO)(COCC(COC(=O)C=C)(COC(=O)C=C)COC(=O)C=C)COC(=O)C=C
Potency [1]: 7.87 µM (active)
Potency [2]: 7.02 µM (active)
Potency [3]: inactive
Potency [4]: 0.395 µM (active)

Cc1cccc2c1cc1ccc3cccc4ccc2c1c34
Potency [1]: inactive
Potency [2]: inactive
Potency [3]: 0.205 µM (active)
Potency [5]: inactive
Potency [4]: inactive

CN1CCC(Nc2ncc3ncnc(Nc4ccc(F)c(Cl)c4)c3n2)CC1
Potency [1]: inactive
Potency [2]: inactive
Potency [3]: inactive
Potency [5]: inactive
Potency [4]: inactive

Oc1ccc(N=Nc2ccccc2)cc1
Potency [1]: 20.3 µM (active)
Potency [2]: 36.1 µM (active)
Potency [3]: 16.1 µM (active)
Potency [5]: inactive
Potency [4]: 20.3 µM (active)

Cc1cc(=O)oc2cc(N(C)C)ccc12
Potency [1]: 79.6 µM (active)
Potency [2]: 44.8 µM (active)
Potency [3]: 6.33 µM (active)
Potency [4]: 25.2 µM (active)

CCCCCCCCCCCCc1ccc(O)cc1
Potency [1]: 1.59 µM (active)
Potency [2]: 6.33 µM (active)
Potency [3]: 22.4 µM (active)
Potency [4]: 35.6 µM (active)

O=[N+]([O-])c1ccccc1Nc1ccccc1
Potency [1]: 19.9 µM (active)
Potency [2]: 39.7 µM (active)
Potency [3]: 5 µM (active)
Potency [5]: 54.6 µM (active)
Potency [4]: inactive

O=S1(=O)CC(Cl)(Cl)C(Cl)(Cl)C1
Potency [1]: 35.6 µM (active)
Potency [2]: 22.4 µM (active)
Potency [3]: 22.4 µM (active)
Potency [5]: inactive
Potency [4]: 25.2 µM (active)

Cc1cc(O)c(C(C)(C)C)cc1C(C)(C)C
Potency [1]: 17.8 µM (active)
Potency [2]: 28.3 µM (active)
Potency [3]: 35.6 µM (active)
Potency [4]: 31.7 µM (active)

N=C1C=CC(=C(c2ccc(N)cc2)c2ccc(N)cc2)C=C1
Potency [1]: 39.9 µM (active)
Potency [2]: 39.9 µM (active)
Potency [3]: 35.6 µM (active)
Potency [4]: 12.6 µM (active)

c1cc(C(c2ccc(OCC3CO3)cc2)c2ccc(OCC3CO3)cc2)ccc1OCC1CO1 (stereo not drawn)
Potency [1]: 56.4 µM (active)
Potency [2]: 20 µM (active)
Potency [4]: 7.96 µM (active)

CSc1ccc2c(c1)C(N1CCN(C)CC1)Cc1ccccc1S2 (stereo not drawn)
Potency [1]: 34.7 µM (active)
Potency [5]: 1.07 µM (active)

CCc1cc(Cc2cc(CC)c(N)c(CC)c2)cc(CC)c1N
Potency [1]: 0.71 µM (active)
Potency [3]: 10 µM (active)
Potency [5]: inactive

O=c1[nH]sc2ccccc12
Potency [1]: inactive
Potency [2]: 31.7 µM (active)
Potency [4]: 39.9 µM (active)

CCCCCCCCCCCCCCCC(=O)OC[C@H](O)[C@H]1OC(=O)C(O)=C1O
Potency [1]: 79.6 µM (active)
Potency [3]: inactive
Potency [5]: inactive
Potency [4]: inactive

O=C(OCC1CO1)C1CCCCC1C(=O)OCC1CO1 (stereo not drawn)
Potency [1]: 56.5 µM (active)
Potency [5]: inactive

CCN(CCC#N)c1ccc(N=Nc2c(Cl)cc([N+](=O)[O-])cc2Cl)cc1
Potency [1]: inactive
Potency [4]: inactive

Clc1ccc2cc3ccccc3cc2c1
Potency [1]: 79.6 µM (active)
Potency [5]: inactive
Potency [4]: inactive

O=C(Nc1cccc(Cl)c1)OCC#CCCl
Potency [1]: 8.94 µM (active)
Potency [4]: 7.1 µM (active)
